This note sets out measurements from PubChem BioAssay AID1956 (SRMLSC, 2009).

Out of some 220,000 compounds screened, about 10 (0.005%) were called active. No stated cut-off is given here; in the data, active means maximum fold increase above about 1.5; inconclusive means no clear call, values can overlap the other calls; inactive means below that; tested in PC3 cells. Not all results are given here.

A short description of the assay: compounds boosting herpes simplex virus growth – fold increase, host cell viability (AID 1956). As to conditions: HSV replication augmentation in cells; fold increase: measured here: primary screen fold increase 10 uM, at 10 µM, stronger effect = higher value; maximum fold increase: at 0.098 µM, stronger effect = higher value; viability: measured here: host cell viability series, at 25 µM, stronger effect = lower value.
Regarding `COc1ccc(Nc2cc(=O)n(-c3ccccc3)c3c2c(=O)n(C)c(=O)n3C)cc1`, the fold increase was determined as 1.09 and the compound was classed as inactive.

In the case of `NC(=O)C1=C[C@@H](c2ccc3c(c2)OCO3)C[C@@H](OCCCCO)O1`, the fold increase amounted to 0.58 and the result was inactive.

In the case of `O=C(NCC1CC1)c1onc(CSc2ccccc2)c1C(=O)NCC1CC1`, the fold increase was determined as 1.02 and the outcome was inactive.

Regarding `Cc1ccc(S(=O)(=O)N2CCN(C(=O)COC(=O)c3c(C)noc3C)CC2)c(C)c1`, the fold increase was 0.83 and the result was inactive.

Turning to `COc1ccc(CN2CC[C@H]3C=CC[C@@H](C(=O)N4CCOCC4)[C@H]3C2=O)cc1OC`, the fold increase stood at 0.78 and the call was inactive.

As for `Brc1ccc(-c2n(-c3ccccn3)c3ccccc3[n+]2-c2ccccn2)cc1`, the fold increase was found to be 1.03 and the result was inactive.

Take `Cc1[nH]n(C)c(=O)c1N=Nc1ccc(S(C)(=O)=O)cc1`: the fold increase amounted to 1.01 and the compound was classed as inactive.

On to `O=C(CC(c1ccccc1)c1cc(Cl)ccc1O)NCCN1CCOCC1` (configuration not stated), for which the fold increase amounted to 0.85 and the outcome was inactive.

As for `COC(=O)c1c(-c2ccsc2)oc2ccc(-c3cc(OC)c(OC)c(OC)c3)cc12`, the fold increase came to 1.05 and the outcome was inactive.

As to `Cc1cccc(NC(=O)c2ccc([N+](=O)[O-])o2)c1`, the fold increase came out at 0.66 and the outcome was inactive.

Turning to `C=CC1C(OC2OC(CO)C(O)C(O)C2O)OC=C(C(=O)OC)C1CC1CC(=O)CC(CC(=O)CCc2ccc(O)cc2)O1` (configuration not stated), the fold increase was found to be 1.03 and the call was inactive.

As to `O=C(N/N=C/c1cccc2cccnc12)[C@H]1C[C@@H]1c1ccccc1`, the fold increase amounted to 0.97 and the compound was called inactive.

Turning to `COCCn1c(SCC(=O)c2[nH]c(C)c(C(C)=O)c2C)nc2ccccc2c1=O`, the fold increase was found to be 0.86 and the result was inactive.

With `CC#CC[N+](C)(C)CCCCCC`, the fold increase amounted to 1.26 and the result was inactive.

As to `O=C(NCc1ccccc1)C1=C[C@@H](c2ccccc2)C[C@@H](OCCCCO)O1`, the fold increase came to 0.94 and the result was inactive.

On to `O=C(COc1ccc([N+](=O)[O-])cc1Cl)Nn1cnnc1`, for which the fold increase stood at 0.85 and the compound was called inactive.

Regarding `COc1ccc(/C=C/C(=O)Nc2ccc(C)cc2)cc1S(=O)(=O)N1CCOCC1`, the fold increase worked out at 0.88 and the outcome was inactive.

In the case of `CC1(C)S[C@@H]2[C@H](NC(=O)COc3ccccc3)C(=O)N2C1C(=O)OCc1ccccc1` (some centres not stated), the fold increase worked out at 0.86 and the compound was called inactive.

As for `NC(=O)c1nnsc1-c1ccc(-c2snnc2C(N)=O)cc1`, the fold increase worked out at 0.97 and the compound was called inactive.

With `O=[N+]([O-])C(=c1ccc2c(c1)N1C3=C(CCCC3)CC3CCCCC31N=2)[N+](=O)[O-]` (configuration not stated), the fold increase came to 1.07 and the outcome was inactive.

Regarding `Cc1ccc(-c2nc(SCC(=O)Nc3ccccc3OC(F)F)c3c(C)c(C(=O)O)sc3n2)cc1`, the fold increase amounted to 0.92 and the compound was called inactive.
